Activity calls are given as the source filed them.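 The calls were made as follows: active = compounds whose fitted half-maximal concentration is at most twice the top tested dose; inconclusive = flat curve with 30 to 70% signal loss, or poor fit; inactive = flat, opposite-direction or too weak compounds.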

This assay in a line: EF1alpha-driven Renilla reporter with control 3'UTR suppression – Clone20-Shn3RL cells, dual-Glo, dry powder, counter-screen for Shn3 3'UTR targeting project, dose response (AID 720716). The settings on record: Renilla luciferase control reporter, 24 h; series mostly up to 35 µM. For orientation: The purpose of a counterscreen is to sort out artefacts and off-target activity.
As to `CC(=O)Nc1cccc(NC(=O)CSc2ncc(-c3ccc(Cl)cc3)n2Cc2ccco2)c1`, the molecule was called inactive.

With `CCOC(=O)C1CCN(C(=O)c2ccc(OCC(=O)Nc3cccc(C(F)(F)F)c3)c(OC)c2)CC1`, the outcome was inactive.

On to `Cc1cc2c(cc(C(=O)N3CCC(C(=O)NC4CCCC4)CC3)n2Cc2c(F)cccc2Cl)o1`, for which the molecule was called inactive.

As for `CC(C)(C)NC(=O)CSc1nc2ccc(NC(=O)CSc3nnnn3Cc3ccccc3)cc2s1`, the call was inactive.

Regarding `CC(C)[C@H](NC(=O)OC(C)(C)C)c1nnc(S(=O)(=O)Cc2c(F)cccc2Cl)o1`, the outcome was inactive.

Regarding `Cc1cc(N2CCCC2=O)cc(C)c1S(=O)(=O)NCCOc1ccc(C(C)(C)C)cc1`, the outcome was inactive.

With `CCOC(=O)c1ccc(NC(=O)Cn2ncc(Cl)c(Cl)c2=O)cc1`, the result was inactive.

Take `O=C(c1nnsc1S(=O)c1ccc(Cl)cc1)N1CCOCC1` (stereo unspecified): the outcome was inactive.

Consider `CCCOc1ccccc1C1CC(=O)Nc2cc3c(cc21)OCO3` (stereo unspecified), for which the call was inactive.

Turning to `O=c1c2ccccc2nc2n1C(CSCc1ccc(Cl)cc1Cl)CS2` (stereo unspecified), the call was inactive.

As to `Fc1ccc(-n2nnnc2-c2cnc(-c3cccs3)nc2C(F)(F)F)cc1`, the outcome was inactive.

These data come from PubChem BioAssay AID720716 (Broad Institute, 2013).
